Results published in PubChem BioAssay (EPA / NIEHS).
Inconclusive results are not listed. The source made the active and inactive calls. How the source made its calls, unless noted: active means hit-call score of the fitted dose curve at least 0.9, where 1 is the maximum; inconclusive means response in the unintended direction; inactive means score below 0.9.

How the values were obtained:
[1] = Tanguay_ZF_120hpf_SWIM_legacy: (Legacy) Oregon State University Tanguay Lab 120 Hour Post-fertilization zebrafish Assay for Swim Bladder Malformation (AID 2283654);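 further: swim bladder malformation in each larva scored yes or no under brightfield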
Outline: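 Static waterborne exposure of single dechorionated Tropical 5D zebrafish embryos, 6–120 hpf, 28C, 0.64% DMSO final. Read-out: swim bladder malformation, present/absent, relative to DMSO negative control; trimethyltin chloride 5uM served as positive control.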

[2] = Tanguay_ZF_120hpf_NC_legacy: (Legacy) Oregon State University Tanguay Lab 120 Hour Post-fertilization zebrafish Assay for Notochord and Tail Malformation (AID 2283656)
Outline: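 Binary scoring of notochord distortion by brightfield microscopy; embryos dying were not scored. Wild-type Tropical 5D embryos, chorion removed, exposed singly and statically from 6 to 120 hpf, 28C, sealed, 0.64% DMSO.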

[3] = Tanguay_ZF_120hpf_TR_legacy: (Legacy) Oregon State University Tanguay Lab 120 Hour Post-fertilization zebrafish Assay for Touch Response (AID 2283667)
Outline: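 Readout is presence or absence of touch response in 120 hpf zebrafish larvae, assessed by brightfield observation after continuous static exposure at 28C. Final vehicle was 0.64% (vol/vol) DMSO.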

[4] = Tanguay_ZF_120hpf_ActivityScore_legacy: (Legacy) Oregon State University Tanguay Lab 120 Hour Post-fertilization zebrafish Assay Score for Activity (AID 2283742);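 on AC50: dechorionated Tropical 5D wild-type zebrafish embryos held singly per well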
Outline: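 In this whole-embryo screen, dechorionated zebrafish were exposed from 6 hpf until 120 hpf at 28C under a 0.64% DMSO vehicle. Developmental malformations and death were recorded by brightfield microscopy as binary endpoints.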

[5] = Tanguay_ZF_120hpf_TRUN_legacy: (Legacy) Oregon State University Tanguay Lab 120 Hour Post-fertilization zebrafish Assay for Truncated Body (AID 2283655)
Outline: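 Binary presence/absence of truncated body is recorded at 120 hpf by brightfield, with non-mortality endpoints skipped after death. Exposure is static from 6 hpf in sealed dark plates at 28C, using dechorionated wild-type zebrafish, 0.64% DMSO.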

[6] = tested on: Thyroperoxidase (TPO), gene 54314; experiment: CCTE_Simmons_AUR_rTPO: CCTE's Amplex UltraRed Assay for Thyroperoxidase (TPO) Inhibition, Simmons Lab (AID 2283662);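 on AC50: potency for loss of signal meaning inhibition of peroxidase activity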
Outline: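 Cell-free peroxidase activity assay using rat thyroid gland microsomes with excess H2O2 (300 uM) and 25 uM Amplex UltraRed. Compounds tested from 5 nM to 87.5 uM; fluorescence measured after 30 min at 37C, analysed relative to DMSO baseline.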

[7] = CCTE_Simmons_CellTiterGLO_HEK293T: Viability Assessment in CCTE's Assays for Thyroperoxidase (TPO) Inhibition, Simmons Lab (AID 2283665);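 on AC50: cells exposed to compound for 24 h before readout; actives reduce ATP signal below DMSO vehicle meaning cytotoxicity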
Outline: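 Luciferase-coupled ATP content after 24 h exposure gives viability; 8-point series from 5 nM to 87.5 uM final in 0.5% DMSO. Human HEK293T cells, 1% FBS medium, three biological replicates, dichlone positive control.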

[8] = STM_H9_OrnithineISnorm_perc: Stemina devTOX quickPredict H9 human embryonic stem cell (hESC)-based Assay for Ornithine (ORN) Metabolite Biomarker, Normalized (AID 2283712; active means hit-call score of the fitted dose curve at least 0.9, where 1 is the maximum; inactive means score below 0.9;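 further: ornithine released into spent medium during last day measured by mass spectrometry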)
Outline: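 Ornithine in spent medium from the last 24 h of a 72 h exposure, deproteinised and quantified by UPLC-HRMS against an isotope-labelled internal standard, expressed relative to 0.1% DMSO. Pluripotent H9 cells; compound refreshed every 24 h.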

[9] = STM_H9_CystineISnorm_perc: Stemina devTOX quickPredict H9 human embryonic stem cell (hESC)-based Assay for Cystine (CYSS) Metabolite Biomarker, Normalized (AID 2283713; active means hit-call score of the fitted dose curve at least 0.9, where 1 is the maximum; inactive means score below 0.9)
Outline: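 Cystine in spent media from the last 24 h of a 72 h H9 hESC exposure (daily re-dosing), measured by UPLC-HRMS. Values normalized to isotopic internal standard, then to 0.1% DMSO; viability via CellTiter-Fluor.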

[10] = CCTE_Padilla_ZF_144hpf_TERATOSCORE: (Legacy) CCTE's 144 Hour Post-fertilization zebrafish Assay Teratoscore, Padilla Lab (AID 2283679; active means hit-call score of the fitted dose curve at least 0.9, where 1 is the maximum; inactive means score below 0.9;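 on AC50: zebrafish embryos with chorions exposed by immersion from 6-8 hpf to 5 dpf with daily renewal; teratogenicity score from eye scoring of death hatching and malformations at 144 hpf; higher score means more developmental defects relative to DMSO baseline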)
Outline: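 Larvae scored by eye at 144 hpf for death, hatching and malformations after a day in clean Hanks'. Before that, daily-renewed exposure at 80 uM (0.4% DMSO, 26C) from roughly 6-8 hpf through 5 dpf, 4 embryos per chemical.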

[11] = CEETOX_H295R_MTT_cell_viability: Viability Assessment in the CeeTox HT-H295R MTT Assay (AID 2283718; active means hit-call score of the fitted dose curve at least 0.9, where 1 is the maximum; inactive means score below 0.9;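 on AC50: curve fitted both ways so AC50 may mark viability loss or gain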)
Outline: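 H295R cells prestimulated 48 h with 10 uM forskolin, then exposed 48 h to test chemical (0.1% DMSO final). Viability by MTT (0.5 mg/ml, 4 h, 37 C), absorbance 570/650 nm; percent change versus DMSO, bidirectional fit.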

[12] = STM_H9_OrnCyssISnorm_ratio: Stemina devTOX quickPredict H9 human embryonic stem cell (hESC)-based Assay for Ornithine (ORN):Cystine (CYSS) Ratio (AID 2283714)
Outline: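 H9 hESC, 72h, q24h re-dose; last-day media → acetonitrile deproteinization → UPLC-HRMS. ORN:CYSS ratio from isotope-normalized EIC areas, vs 0.1% DMSO; MTX references on each plate.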

[13] = tested on: Thyroperoxidase (TPO), gene 445522; experiment: CCTE_Simmons_GUA_TPO: CCTE's Guaiacol Assay for Thyroperoxidase (TPO) Inhibition, Simmons Lab (AID 2283750)
Outline: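 Porcine thyroid microsomes (25 ug) in 200mM potassium phosphate, preincubated 30 s at 37C with compound (8 concentrations, 5 nM–87.5 uM) and 35mM guaiacol; 1mM H2O2 starts reaction. Absorbance change at 450nm over first 80 s; loss of signal versus DMSO, three replicates.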

Measured: AC50

O=C(O)c1ccccc1-n1cc(C(=O)O)c(=O)c2cc(Nc3c(F)cc(F)cc3Cl)c(Cl)cc21
inactive: [1] | [2] | [3] | [4]

O=C1O[C@H]([C@@H](O)CO)C(O)=C1O
inactive: [5] | [2] | [7] | [3] | [4]
active: [6] 43.8 µM

CCOC(=O)O[C@H](C)OC(=O)c1ccc2c(c1)cc(C(=O)NC1CCN(C(C)C)CC1)n2Cc1cc(-c2ccc(Cl)s2)on1
active: [6] 9.93 µM | [7] 2.11 µM | [4] 34.8 µM
inactive: [5] | [2] | [3] | [8] | [9]

Cc1ccc2oc(CN(Cc3ccccc3)C(=O)Nc3c(F)cc(F)cc3F)c(-c3ccc(Cl)cc3)c2c1
inactive: [5] | [2] | [3] | [10] | [11] | [4]

CC(C)(O)c1ccc(CNC(=O)c2cccnc2Oc2ccc3nonc3c2)cc1
inactive: [1] | [5] | [11] | [4]

Cc1ncc(CO)c(CO)c1O
inactive: [1] | [5] | [2] | [3] | [4]

O=C(O)c1ccccc1C(=O)OCc1ccccc1
inactive: [1] | [2] | [3] | [11] | [4]

CN1C(=O)N(c2ccccc2Br)Cc2cnc(Nc3ccc4c(c3)OCC(CO)O4)nc21 (stereo not given)
inactive: [1] | [5] | [11]
active: [8] 1.42 µM | [9] 1.06 µM | [12] 1.18 µM | [4] 6.73 µM

CCCCCCCCOc1ccc(C(=O)c2ccccc2)c(O)c1
inactive: [1] | [5] | [2] | [11] | [4]

CC/C(=C(/CC)c1ccc(O)cc1)c1ccc(O)cc1
active: [6] 5.22 µM | [7] 8.59 µM | [11] 24.4 µM | [4] 28.5 µM
inactive: [1] | [8] | [9] | [12]

c1ccc(C[n+]2cccc3ccccc32)cc1
inactive: [5] | [2] | [3] | [11] | [4]

CC1=CC(=O)/C(=C(/C)O)C(=O)O1
inactive: [5] | [2] | [4]

CCN(Cc1cccc(S(=O)(=O)O)c1)c1ccc(C(=C2C=CC(=[N+](CC)Cc3cccc(S(=O)(=O)O)c3)C=C2)c2ccccc2S(=O)(=O)[O-])cc1
inactive: [5] | [3] | [10] | [4]
active: [6] 19.2 µM | [7] 4.21 µM

CN(C)C(=O)C1(N2CCCCC2)CCN(CC[C@@]2(c3ccc(Cl)c(Cl)c3)CN(C(=O)c3ccccc3)CCO2)CC1
inactive: [1] | [5] | [2] | [9]
active: [8] 8.19 µM | [12] 8.17 µM | [4] 16.2 µM

CC[C@@H]1C[C@H](N(Cc2cc(C(F)(F)F)cc(C(F)(F)F)c2)C(C)=O)c2cc(C(F)(F)F)ccc2N1C(=O)OC(C)C
inactive: [1] | [4]

Cc1c2ccccc2c(C)c2c1ccc1ccccc12
active: [7] 17.2 µM | [9] 5 µM | [12] 5 µM | [4] 8.83 µM | [13] 146 µM
inactive: [5] | [2] | [6] | [3] | [8] | [11]

CCCCCCCCN(C)CCCCCCCC
inactive: [5] | [2] | [3] | [8] | [9] | [12] | [11] | [4]

CC(C)(C)c1cc(/C=C2\SC(N)=NC2=O)cc(C(C)(C)C)c1O
active: [6] 5.18 µM | [7] 8.58 µM | [9] 5 µM | [12] 3.33 µM | [4] 47.2 µM
inactive: [1] | [5] | [3] | [8] | [11]

CCCCOC(=O)CC(CC(=O)OCCCC)(OC(C)=O)C(=O)OCCCC
active: [10] 4.96 µM
inactive: [1] | [5] | [3] | [4]

O=c1ccc2ccccc2o1
inactive: [5] | [2] | [3] | [4]

CCCCCCCCCCCO
inactive: [1] | [5] | [3] | [4]

OC12N=C(c3ccccc3)SC1Cc1cc(Cl)ccc12 (stereo not given)
inactive: [1] | [11]
active: [5] 48.2 µM | [6] 13 µM | [7] 29.7 µM | [3] 14.9 µM | [4] 32.7 µM

O=c1[nH]sc2ccccc12
inactive: [1] | [5] | [2] | [3] | [4]
